The text below walks through data of PubChem BioAssay.

Activity calls are given as the source filed them. Unless noted, the rule behind the calls is not given here.

The nature of assay [1]: compounds binding Alexa647 anti-His antibody – biochemical, small-molecule microarray, 635 nm fluorescence, artefact control for SMM control protein annotation, primary screen (AID 1128).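 Note: score merges feature fluorescence with signal-to-noise for each printed compound spot.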 The note with it: higher = more signal.
Assay [2] deals with Human papillomavirus type 1a E7 protein (residues 1-88). Briefly: HPV1a E7 small-molecule binders, primary screen, biochemical, small-molecule microarray, residues 1-88, 635 nm (AID 1129). Conditions: small-molecule microarray binding, fluorescence 635 nm; higher = more signal.
Assay [3] concerns the target Focal adhesion kinase 1 (Homo sapiens) (UniProt Q05397). The experiment in a line: PTK2 protein binding on printed compound slides – biochemical, small-molecule microarray, 635/667 nm fluorescence, BSA, DTT, primary screen (AID 1130).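 Note: composite of spot emission at 667 nm and signal to noise over triplicate slides.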 Conditions: 635 nm fluorescence, higher = more signal.
Assay [4] deals with Fibrinogen (Alexa647-labelled). Briefly: Alexa647-fibrinogen binding to printed small molecules – biochemical, small-molecule microarray, 635/667 nm fluorescence, artefact control for SMM control-protein annotation, profiling panel (AID 1131).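 Note: z-score merges 667 nm fluorescence with per-spot signal-to-noise over triplicate slides.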 The note with it: fibrinogen-A647 binding fluorescence, higher = more signal.
Assay [5] deals with Follistatin (Homo sapiens) (UniProt P19883). The experiment in a line: FST protein binding to printed compounds – biochemical, small-molecule microarray, 635/667 nm fluorescence, primary screen (AID 1132). Conditions: 635 nm fluorescence, higher = more signal.
Assay [6] deals with Fibroblast growth factor 2 (Homo sapiens) (UniProt P09038). Briefly: basic fibroblast growth factor binding to printed compounds – biochemical, small-molecule microarray, 635/667 nm fluorescence, primary screen (AID 1133). Conditions: FGF2, fluorescence 635/667, higher = more signal.
Assay [7] can be described thus: JC-1 mitochondrial potential readout, lung cancer cells – cell-based, A549, JC-1 fluorescence, basal, 24 h, 100 nL, profiling panel (AID 1138).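 Note: A549 lung adenocarcinoma cells under basal conditions with no added stimulus; test concentration not given here.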 The note with it: higher = more signal.
For another assay, the system named is Lefty1. Briefly: Lefty1 protein binding to printed compounds – biochemical, small-molecule microarray, 635/667 nm fluorescence, primary screen (AID 1139). Conditions: fluorescence 635/667, higher = more signal.
In assay [8] the test system is wheat germ agglutinin (Triticum aestivum), Alexa647-labelled. The experiment in a line: Alexa647-WGA lectin binding to printed small molecules – biochemical, small-molecule microarray, 635/667 nm fluorescence, artefact control for SMM control-protein annotation, profiling panel (AID 1140).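 Note: score merges 667 nm feature emission with signal to noise over triplicate slides.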 Conditions: WGA-A647 binding, 635 nm fluorescence, higher = more signal.
The target in assay [9] is Luciferin 4-monooxygenase (Photinus pyralis) (UniProt P08659). The experiment in a line: inhibition of purified Photinus pyralis luciferase – biochemical, luminescence, purified enzyme, 2006 set, primary screen (AID 1141).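 Note: cell-free assay with purified firefly luciferase at 100 ng per well in PBS; test concentration not given here.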 The note with it: purified firefly luciferase, SteadyGlo luminescence, 30 min; higher = more signal, called active from +8 up or from −8 down.
Assay [10] deals with Wnt5a (protein binding on small-molecule microarray). The experiment in a line: small molecules binding Wnt5a protein – biophysical, small-molecule microarray, 635/667 nm fluorescence, primary screen (AID 1142).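 Note: fluorescence read at 667 nm with signal to noise per printed feature.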 Conditions: 635 nm fluorescence, higher = more signal.
A short description of assay [11]: ATP-based viability of Huh7 replicon cells – cell-based, CellTiter-Glo luminescence, basal, 48 h, cytotoxicity control for HCV replication inhibitor project, primary screen (AID 1143).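 Note: Huh7 hepatoma cells carrying a hepatitis C replication reporter with no stimulus; test concentration not given here.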 The note with it: higher = more signal, called active from +8 up or from −8 down. (In antiviral work, replicon cells carry a viral genome segment that copies itself.)
Assay [12] can be described thus: Pseudomonas biofilm growth suppression – PAO1 strain, BacTiter-Glo luminescence, LB-PBS, primary screen (AID 1144). Conditions: P. aeruginosa PAO1 biofilm, 12 h, higher = more signal.
Assay [13] can be described thus: basal CRE-LacZ reporter activity in PC12 – cell-based, unstimulated, primary screen (AID 1145). Conditions: no forskolin, luminescence, 4.5 h, higher = more signal, called active from +8 up or from −8 down.
Assay [14] is described as follows: forskolin-driven CRE-LacZ activity in PC12 – cell-based, CRE-LacZ reporter, forskolin-stimulated, primary screen (AID 1146).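 Note: PC12 cells with 6xCRE LacZ reporter stimulated by forskolin 10 µM; beta-galactosidase reporter signal reflecting CREB driven transcription.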 Conditions: luminescence, 4.5 h, higher = more signal, called active from +8 up or from −8 down.
Assay [15] deals with Streptavidin (Streptomyces avidinii) (UniProt P22629). Briefly: compounds binding control protein streptavidin – biophysical, small-molecule microarray, 635/667 nm fluorescence, artefact control for SMM compound annotation, primary screen (AID 1147).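 Note: signal reflects streptavidin binding to arrayed compounds as a control protein.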 Conditions: higher = more signal.
Assay [16] is described as follows: probe aInhba binding on compound microarray – biochemical, small-molecule microarray, 635/667 nm fluorescence, primary screen (AID 1148).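 Note: score merges 667nm spot fluorescence with signal-to-noise for antibody binding to printed compounds.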 Conditions: higher = more signal.
In assay [17] the target is Torsin-1A (Homo sapiens) (UniProt O14656). The experiment in a line: TOR1A wild-type binding on microarray – cell lysate, small-molecule microarray, lysate, 635/667 nm, primary screen (AID 1149). Conditions: COS7 hTOR1A-WT lysate, 635 nm fluorescence, higher = more signal.
The target is the same in assay [18]. Briefly: torsin A mutant lysate binding on microarrays – cell lysate, small-molecule microarray, COS7 lysate, 635/667 nm fluorescence, primary screen (AID 1150).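 Note: score pools 667 nm emission and signal to noise measuring lysate protein binding.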 The note with it: COS7 hTOR1A mutant lysate, 635 nm fluorescence, higher = more signal.
Assay [19] concerns Sonic hedgehog protein (Shh). Briefly: Sonic hedgehog microarray binding compounds – biochemical, small-molecule microarray, 635/667 nm fluorescence, primary screen (AID 1151).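 Note: Shh protein binding to compounds spotted on small-molecule microarray slides; score combines spot fluorescence intensity with signal-to-noise across triplicate slides.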 Conditions: 635 nm fluorescence, higher = more signal.

Sequence of Fibroblast growth factor 2 (Homo sapiens) (P09038 whole entry, looked up): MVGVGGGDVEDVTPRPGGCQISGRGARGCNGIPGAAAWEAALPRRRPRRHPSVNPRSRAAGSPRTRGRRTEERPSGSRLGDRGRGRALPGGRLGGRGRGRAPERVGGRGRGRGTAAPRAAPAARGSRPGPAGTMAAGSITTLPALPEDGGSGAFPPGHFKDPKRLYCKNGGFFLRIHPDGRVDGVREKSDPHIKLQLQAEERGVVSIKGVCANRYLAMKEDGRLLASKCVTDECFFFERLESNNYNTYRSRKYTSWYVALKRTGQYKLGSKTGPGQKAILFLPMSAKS
Sequence of Luciferin 4-monooxygenase (Photinus pyralis) (P08659 whole entry, looked up): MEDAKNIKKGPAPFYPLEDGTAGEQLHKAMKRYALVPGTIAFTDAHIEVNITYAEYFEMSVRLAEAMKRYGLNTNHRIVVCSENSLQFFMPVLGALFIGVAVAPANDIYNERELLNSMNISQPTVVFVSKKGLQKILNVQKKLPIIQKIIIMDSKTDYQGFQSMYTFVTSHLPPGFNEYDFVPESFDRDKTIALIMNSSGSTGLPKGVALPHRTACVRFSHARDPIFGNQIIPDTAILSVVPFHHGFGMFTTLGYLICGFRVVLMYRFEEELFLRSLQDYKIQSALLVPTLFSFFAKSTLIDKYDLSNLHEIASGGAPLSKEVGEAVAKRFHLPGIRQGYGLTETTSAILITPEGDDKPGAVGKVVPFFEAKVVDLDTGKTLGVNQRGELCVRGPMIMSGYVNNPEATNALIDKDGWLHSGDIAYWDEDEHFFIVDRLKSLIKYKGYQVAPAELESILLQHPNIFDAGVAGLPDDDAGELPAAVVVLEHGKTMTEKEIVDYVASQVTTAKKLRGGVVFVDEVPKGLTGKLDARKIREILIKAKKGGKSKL
Sequence of Streptavidin (Streptomyces avidinii) (P22629 whole entry, looked up): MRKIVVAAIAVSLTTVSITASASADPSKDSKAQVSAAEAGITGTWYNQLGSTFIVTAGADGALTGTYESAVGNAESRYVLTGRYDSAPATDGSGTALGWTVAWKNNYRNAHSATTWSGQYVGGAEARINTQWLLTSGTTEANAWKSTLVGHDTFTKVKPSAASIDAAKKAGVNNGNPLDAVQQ
Sequence of Follistatin (Homo sapiens) (P19883 whole entry, looked up): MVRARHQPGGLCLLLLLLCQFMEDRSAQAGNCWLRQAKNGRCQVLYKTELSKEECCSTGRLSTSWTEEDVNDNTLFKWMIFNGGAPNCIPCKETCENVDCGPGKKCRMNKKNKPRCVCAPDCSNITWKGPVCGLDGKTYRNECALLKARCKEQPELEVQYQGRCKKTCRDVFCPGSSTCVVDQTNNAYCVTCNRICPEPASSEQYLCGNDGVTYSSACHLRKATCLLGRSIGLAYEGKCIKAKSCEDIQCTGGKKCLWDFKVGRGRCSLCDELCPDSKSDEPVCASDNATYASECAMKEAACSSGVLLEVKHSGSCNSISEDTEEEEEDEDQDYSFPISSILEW
Sequence of Torsin-1A (Homo sapiens) (O14656 whole entry, looked up): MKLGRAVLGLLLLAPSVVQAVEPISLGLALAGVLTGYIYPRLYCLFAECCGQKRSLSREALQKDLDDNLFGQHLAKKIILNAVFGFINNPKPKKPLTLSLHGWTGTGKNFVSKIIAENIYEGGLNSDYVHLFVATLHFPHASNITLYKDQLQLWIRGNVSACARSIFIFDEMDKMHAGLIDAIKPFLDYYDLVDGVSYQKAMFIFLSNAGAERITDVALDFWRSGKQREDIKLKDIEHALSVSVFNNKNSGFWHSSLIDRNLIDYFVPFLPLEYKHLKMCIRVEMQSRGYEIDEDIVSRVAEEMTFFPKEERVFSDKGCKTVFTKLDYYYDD
Sequence of Focal adhesion kinase 1 (Homo sapiens) (Q05397 whole entry, looked up): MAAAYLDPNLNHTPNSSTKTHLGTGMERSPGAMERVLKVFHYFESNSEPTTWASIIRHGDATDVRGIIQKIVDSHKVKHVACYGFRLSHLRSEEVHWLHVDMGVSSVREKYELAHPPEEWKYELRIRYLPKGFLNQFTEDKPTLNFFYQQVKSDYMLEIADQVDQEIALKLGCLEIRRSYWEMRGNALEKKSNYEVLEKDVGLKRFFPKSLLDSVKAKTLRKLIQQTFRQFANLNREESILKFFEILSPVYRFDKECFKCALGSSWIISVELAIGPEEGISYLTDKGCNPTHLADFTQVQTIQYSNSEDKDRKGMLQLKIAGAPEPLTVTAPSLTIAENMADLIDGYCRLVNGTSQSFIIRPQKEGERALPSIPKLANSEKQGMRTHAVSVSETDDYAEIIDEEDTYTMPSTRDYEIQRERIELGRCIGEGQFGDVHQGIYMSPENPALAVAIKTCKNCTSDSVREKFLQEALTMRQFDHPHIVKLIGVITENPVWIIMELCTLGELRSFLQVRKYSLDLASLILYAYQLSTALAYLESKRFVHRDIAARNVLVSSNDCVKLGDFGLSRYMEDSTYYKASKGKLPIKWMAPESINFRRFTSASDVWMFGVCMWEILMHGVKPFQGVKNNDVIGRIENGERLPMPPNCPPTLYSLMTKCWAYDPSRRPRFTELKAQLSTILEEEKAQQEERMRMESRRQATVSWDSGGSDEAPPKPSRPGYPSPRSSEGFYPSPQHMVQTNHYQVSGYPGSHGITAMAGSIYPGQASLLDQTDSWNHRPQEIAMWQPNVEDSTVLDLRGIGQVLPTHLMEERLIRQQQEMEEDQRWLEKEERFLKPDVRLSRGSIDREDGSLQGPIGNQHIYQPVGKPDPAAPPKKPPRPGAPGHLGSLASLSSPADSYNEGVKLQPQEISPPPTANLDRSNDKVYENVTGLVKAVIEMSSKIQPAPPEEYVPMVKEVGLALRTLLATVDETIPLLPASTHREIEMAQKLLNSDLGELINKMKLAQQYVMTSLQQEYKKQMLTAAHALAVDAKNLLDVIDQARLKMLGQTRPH

With `C=C(/C=C/CNS(=O)(=O)c1ccc(C)cc1)[C@H](O)[C@H]1CCCN1S(=O)(=O)c1ccccc1[N+](=O)[O-]`, the composite z-score in assay [1] is -0.394; in assay [2], 0.237; in assay [3], 0.0627; in [4] it was 0.53; in assay [5] it was 0.933; in [6] it was 0.891. Also, the composite z-score in the assay on Lefty1 was 0.887; in assay [8], 0.299; in assay [10] it was 0.118; in assay [15] it was 0.337; in assay [16], -0.0791; with Torsin-1A (Homo sapiens) [17] it was 0.361. The composite z-score with Torsin-1A (Homo sapiens) [18] came out at 0.388; in [19], 0.758. Further, the z-score is 0.381 in assay [7]; -0.83 (inactive) in assay [9]; -1.58 (inactive) in assay [11]; 1.01 (inactive) in assay [12]; 6.84 (inactive) in assay [13]; -1.17 (inactive) in assay [14].

Consider `C=CCN1Cc2ccccc2C[C@@]2(N=C(c3ccc(OCCCO)cc3)O[C@H]2c2ccccc2)C1=O`, for which the composite z-score in [1] worked out at 0.69; in [2] it was 1.24; in assay [3], 0.649; in assay [4] it was 0.801; in assay [5] it was 0.749; in assay [6], 0.955. In addition, the composite z-score in the assay on Lefty1 is 0.0744; in assay [8], 0.98; in assay [10], 0.762; in assay [15], 0.0967; in assay [16], 0.0471; with Torsin-1A (Homo sapiens) [17], 0.233. The composite z-score stood at 0.983 with Torsin-1A (Homo sapiens) [18] and 1.05 in assay [19]. The z-score in assay [7] was 0.943; in [9] it was -0.668 (inactive); in [11], -5.03 (inactive); in [12] it was -0.8 (inactive); in assay [13], -0.23 (inactive); in assay [14] it was -1.51 (inactive).

For `COCCOC(=O)N1C(=O)[C@@]2(c3cc(C#Cc4ccc(OC)cc4)ccc31)[C@H](C(=O)N1CCCCCCC1)[C@H]1C(=O)O[C@H](c3ccccc3)[C@H](c3ccccc3)N1[C@@H]2c1ccc(O)cc1`, the composite z-score in assay [1] is -0.0844; in [2], 1.12; in [3], 0.277; in [4] it was 0.205; in assay [5] it was 1.38; in [6], 0.541. The composite z-score in the assay with Lefty1 came to 1.04; in assay [8] it was 0.351; in assay [10], 0.164; in assay [15], 0.123; in assay [16], 0.696; with Torsin-1A (Homo sapiens) [17], 0.536. The composite z-score with Torsin-1A (Homo sapiens) [18] amounted to 0.864; in assay [19], 1.47. Further, the z-score in assay [7] was -1.42; in assay [9], -0.0524 (inactive); in assay [11], -5.16 (inactive); in assay [12] it was -1.11 (inactive); in [13] it was -1.02 (inactive); in assay [14], -0.841 (inactive).

As to `[N-]=[N+]=Nc1ccccc1C[C@]1(C(=O)NCc2ccccc2)N=C(c2ccc(OCCCO)cc2)O[C@H]1c1ccccc1`, the composite z-score in [1] is 1.93; in assay [2], 1.24; in [3] it was 0.0541; in assay [4], 0.998; in [5], 1.13; in [6] it was 0.0124. Moreover, the composite z-score was found to be 0.0213 with Lefty1; 1.12 in assay [8]; 0.307 in assay [10]; 1.44 in assay [15]; 0.192 in assay [16]; 0.403 in the assay with Torsin-1A (Homo sapiens) [17]. The composite z-score with Torsin-1A (Homo sapiens) [18] was 0.687; in [19], -0.312. Moreover, the z-score in assay [7] is 0.482; in [9], -1.34 (inactive); in [11], -3.03 (inactive); in [12], -0.523 (inactive); in [13] it was -0.585 (inactive); in [14] it was 1.15 (inactive).

With `O=C1C2C=CC(C(O)c3cc(C(F)(F)F)cc(C(F)(F)F)c3)N(Nc3ccc([N+](=O)[O-])cc3)C2C(=O)N1c1ccccc1` (stereo not given), the composite z-score was 0.338 in assay [1]; 1.24 in assay [2]; 0.681 in assay [3]; 1.02 in [4]; 1.05 in assay [5]; 0.4 in assay [6]. Further, the composite z-score in the assay on Lefty1 amounted to 0.953; in assay [8] it was 0.599; in assay [10], 0.553; in assay [15], 1.02; in assay [16], 0.358; with Torsin-1A (Homo sapiens) [17], 0.621. Moreover, the composite z-score in the assay with Torsin-1A (Homo sapiens) [18] was 0.428; in [19], 0.74. The z-score in assay [7] is -0.953; in assay [9] it was 0.833 (inactive); in [11] it was -4.58 (inactive); in [12], -0.0376 (inactive); in assay [13], 1.63 (inactive); in assay [14], -0.303 (inactive).
